KDM5B inh – blocks human KDM5B histone demethylase activity. Q9UGL1. KDM5B demethylase, FDH-coupled NADH fluorescence (FDH is formaldehyde dehydrogenase). Potency, µM (titrated, usually from 57.7 µM), most hits filed as inhibitors. hit rate 2.6% among 220,000. AID 1347165; active means well fitted inhibition curve with a large enough effect; further: 0% is about no effect; nearly all actives have a fitted effect of over 70% in size
Target sequence (Q9UGL1 whole entry, looked up): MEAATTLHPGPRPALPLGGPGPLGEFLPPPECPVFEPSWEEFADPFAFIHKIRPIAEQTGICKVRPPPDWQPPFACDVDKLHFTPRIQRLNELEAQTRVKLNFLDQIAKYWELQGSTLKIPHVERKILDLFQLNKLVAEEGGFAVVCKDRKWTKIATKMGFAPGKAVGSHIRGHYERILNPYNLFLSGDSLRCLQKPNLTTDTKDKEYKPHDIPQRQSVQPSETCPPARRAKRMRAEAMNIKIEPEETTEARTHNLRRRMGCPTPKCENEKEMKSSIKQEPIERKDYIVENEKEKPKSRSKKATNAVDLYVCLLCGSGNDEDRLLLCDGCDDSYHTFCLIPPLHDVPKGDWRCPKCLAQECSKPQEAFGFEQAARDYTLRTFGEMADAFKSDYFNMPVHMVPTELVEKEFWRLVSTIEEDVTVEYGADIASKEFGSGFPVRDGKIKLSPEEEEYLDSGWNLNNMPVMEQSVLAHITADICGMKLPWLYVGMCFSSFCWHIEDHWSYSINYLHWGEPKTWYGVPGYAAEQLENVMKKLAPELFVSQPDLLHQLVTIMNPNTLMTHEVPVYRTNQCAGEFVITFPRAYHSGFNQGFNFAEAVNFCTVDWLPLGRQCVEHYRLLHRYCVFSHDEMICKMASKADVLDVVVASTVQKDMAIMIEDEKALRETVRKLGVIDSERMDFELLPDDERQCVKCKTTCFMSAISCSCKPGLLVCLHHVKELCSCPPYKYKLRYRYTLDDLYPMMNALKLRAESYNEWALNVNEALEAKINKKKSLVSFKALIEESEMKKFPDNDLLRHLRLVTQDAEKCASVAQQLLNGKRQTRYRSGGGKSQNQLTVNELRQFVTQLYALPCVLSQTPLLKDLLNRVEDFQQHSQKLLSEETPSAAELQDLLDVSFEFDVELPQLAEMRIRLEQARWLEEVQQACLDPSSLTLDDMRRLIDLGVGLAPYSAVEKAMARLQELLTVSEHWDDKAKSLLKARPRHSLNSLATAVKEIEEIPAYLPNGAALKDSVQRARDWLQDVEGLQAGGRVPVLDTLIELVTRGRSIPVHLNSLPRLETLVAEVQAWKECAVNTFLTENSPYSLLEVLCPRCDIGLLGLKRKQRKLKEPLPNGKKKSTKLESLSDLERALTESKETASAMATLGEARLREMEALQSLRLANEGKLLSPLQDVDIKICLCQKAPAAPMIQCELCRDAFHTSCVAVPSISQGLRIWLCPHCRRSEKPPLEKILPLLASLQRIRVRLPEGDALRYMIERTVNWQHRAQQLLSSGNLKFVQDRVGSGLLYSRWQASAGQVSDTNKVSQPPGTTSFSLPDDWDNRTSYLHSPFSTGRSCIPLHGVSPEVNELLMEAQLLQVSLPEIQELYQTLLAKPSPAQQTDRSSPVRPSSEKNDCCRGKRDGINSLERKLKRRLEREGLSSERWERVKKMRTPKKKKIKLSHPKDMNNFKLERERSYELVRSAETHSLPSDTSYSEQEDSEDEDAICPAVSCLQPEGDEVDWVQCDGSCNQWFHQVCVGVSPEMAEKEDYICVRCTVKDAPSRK
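Compound dilutions met 200 nM (final) KDM5BΔAP for 10 min at room temperature before substrate addition. The substrate mix held 12.5 µM H3K4me3 with cofactors 25 µM α-ketoglutarate and 50 µM Fe²⁺. NADH signal gain over 30 min defined activity.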
The depositor's hits bear a star. Many of the other results were omitted from the sample, so hits are more common in it than they were. Potency means the concentration at half of the fitted maximal effect.

`CCOc1cc(=O)n2c(c1C(=O)Nc1cccc(F)c1C)CCCC2` gave KDM5B inh inactive.
Cc1nc(N(C)C)ncc1C(=O)N1CCN(c2ccccc2C#N)CC1 was read as KDM5B inh 28µM*.
Screening CCCNC(=O)CC1COc2ccc(C(=O)NCCOC)cc2N1C (stereo not drawn) returned KDM5B inh 28µM*.
`COCC(=O)Nc1ccc(-c2c(CC(C)C)nn(-c3ccccc3)c2OC(C)=O)cc1` gave KDM5B inh inactive.
`Cc1noc(C)c1-c1cc2cc(CN(C)C)oc2c(NCc2cccnc2)n1` gave KDM5B inh inactive.
For C/C=C/C=C/C(=O)NC(C)c1ccc(F)cc1F (stereo not drawn) the results were KDM5B inh inactive.
For O=C1N[C@H](CC(=O)N2CCN(c3ccc(C(F)(F)F)cn3)CC2)C(=O)Nc2ccccc21 the results were KDM5B inh 22µM*.
For O=C(NCC(c1cccnc1)N1CCN(Cc2ccccc2)CC1)C(=O)Nc1cccc(F)c1 (stereo not drawn) the results were KDM5B inh inactive.
For Cc1cc(C)cc(Nc2nc3ccccc3nc2NS(=O)(=O)c2ccc(F)cc2)c1 the results were KDM5B inh inactive.
`NCCSCc1ccco1` gave KDM5B inh inactive.
CC(NC(=O)CC12CC3CC(CC(C3)C1)C2)C12CC3CC(CC(C3)C1)C2 (stereo not drawn) was read as KDM5B inh inactive.
For N#C/C(=C\c1ccc(Cl)s1)C(=O)NC1CC1 the results were KDM5B inh inactive.
`O=C(O)CCCC(=O)N[C@H]1CO[C@H]2[C@@H]1OC[C@@H]2Nc1nccc(-c2ccc(-c3ccccc3)cc2)n1` gave KDM5B inh 32µM*.
Screening O=S(=O)(NC(c1ccccc1)c1ccccn1)c1cccs1 (stereo not drawn) returned KDM5B inh inactive.
For CN1CCCN(C(=O)C2CCCO2)c2ccccc21 (stereo not drawn) the results were KDM5B inh inactive.
O=C(NC1CCCN(c2cc(-c3ccc(F)cc3)[nH]n2)C1)c1ccc(F)cc1Cl (stereo not drawn) was read as KDM5B inh inactive.
For CCOC(=O)c1[nH]c2ccc(OC)cc2c1NC(=S)N1CCN(c2ccccn2)CC1 the results were KDM5B inh inactive.
O=C(COC(=O)c1c2c(nc3ccccc13)CCCC2)c1ccc(Oc2ccc(Cl)cc2[N+](=O)[O-])cc1 was read as KDM5B inh inactive.
CC(C)CNc1ccc2c(n1)C(C)(C(=O)Nc1cccnc1)CN(Cc1ccccc1)C2 (stereo not drawn) was read as KDM5B inh 32µM*.
Screening CCN(C)Cc1cccc(CNC(=O)CCc2ncc(-c3ccccc3)o2)c1 returned KDM5B inh inactive.
`COc1ccccc1CNC[C@@H]1C=C(C)[C@H](Cc2nc3c(C)cccc3[nH]2)C[C@H]1C(C)C` gave KDM5B inh inactive.
For COc1cc(C2C(C(=O)Nc3ccccc3)=C(C)Nc3nc(CCCO)nn32)cc(OC)c1OC (stereo not drawn) the results were KDM5B inh inactive.
CCc1nc2c(c(-c3ccc(O)cc3)n1)CCN(Cc1ccsc1)CC2 was read as KDM5B inh inactive.
For Cc1oc(-c2ccc(C(=O)NCCc3ccc(Cl)cc3)cc2)nc1CSc1ccccc1 the results were KDM5B inh inactive.
`CC(C)c1ccccc1NC(=O)c1nn(Cc2ccccc2)c(=O)c2ccccc12` gave KDM5B inh inactive.
O=C(c1ccc(CNc2nccc(-c3cccnc3)n2)cc1)N1CCCCC1 was read as KDM5B inh 28µM*.
Screening COCc1oc2c(cc(NS(=O)(=O)c3ccc(C)cc3)c3ccccc32)c1C(=O)OC returned KDM5B inh inactive.
Screening COCCNc1ncccc1-c1noc([C@@H]2CCCN2Cc2ccco2)n1 returned KDM5B inh 28µM*.
For CCOc1ccc(-c2ccnc(-c3ncccn3)n2)cc1C(=O)O the results were KDM5B inh inactive.
For Cc1ccc(CNC(=O)c2sc3ncnc(N(C)C4CCCCC4)c3c2C)cc1 the results were KDM5B inh inactive.
`O=C(c1ccncc1)N1CC[C@H](c2nnc(-c3ccncc3)o2)C1` gave KDM5B inh inactive.
Screening COC(=O)c1[nH]c(C)c(/C(O)=C2\C(=O)C(=O)N(CCCn3ccnc3)C2c2cccc(OC)c2)c1C (stereo not drawn) returned KDM5B inh inactive.
`CNC(=O)CCn1ncc2cc(OCc3ccccc3-c3ccc(OC)cc3)ccc21` gave KDM5B inh 32µM*.
COC[C@@H]1CN(Cc2ccccn2)C[C@H]1C(=O)NC1CC1 was read as KDM5B inh inactive.
For COc1ccc(C(CNC(=O)c2cccc3c(=O)c(C)c(-c4ccccc4)oc23)N(C)C)cc1 (stereo not drawn) the results were KDM5B inh inactive.
For Fc1cccc(-c2nnn3c2nc(NCc2ccc4c(c2)OCO4)c2ccccc23)c1 the results were KDM5B inh inactive.
COc1ccc(CNC(=O)c2nc(-c3cccc4[nH]ccc34)no2)cc1OC was read as KDM5B inh inactive.
CC(C(=O)Nc1ccccc1Cl)n1nc(-c2ccccc2)ccc1=O (stereo not drawn) was read as KDM5B inh inactive.
`Cc1ccccc1CN1CCC2(Cc3ccccc3CNC2=O)C1` (stereo not drawn) gave KDM5B inh inactive.
CCOC(=O)C(NC(=O)c1cc(C)cc(C)c1)C(=O)OCC was read as KDM5B inh inactive.
`Cn1cc(-c2cnc(NC(=O)c3c[nH]c4ccccc34)c3c2CCO3)cn1` gave KDM5B inh inactive.
Screening CCC(C)N[C@H]1CS(=O)(=O)C[C@@H]1S(=O)(=O)c1ccccc1 (stereo partly drawn) returned KDM5B inh inactive.
For O=C(c1ccc2c(c1)OCO2)N1CCc2nc(C3CC3)nc(-c3ccc(Cl)cc3)c2C1 the results were KDM5B inh inactive.
`COc1ccc(NC(=O)O[C@@H]2CO[C@H]3[C@@H]2OC[C@@H]3NC(=S)Nc2ccc(Cl)cc2)cc1` gave KDM5B inh inactive.
CN(c1ccccc1)c1ccc2c(n1)CN(Cc1ccccc1)C(=O)CO2 was read as KDM5B inh 35µM*.
CC(C)(C)C(=O)NCCc1csc2nc(-c3ccc(F)cc3)nn12 was read as KDM5B inh inactive.
For Cc1ncccc1C(=O)N[C@@H]1CN(c2ncccn2)C[C@H]1CO the results were KDM5B inh 20µM*.
`CN1CCN(C(=O)CC[C@H]2CNC(=O)[C@@H]3[C@@H](CCN3Cc3ncc[nH]3)N2C)CC1` gave KDM5B inh inactive.
`CSCc1ccc(C(=O)NCc2ccccc2)o1` gave KDM5B inh inactive.
For Cc1ccccc1C(=O)NC(c1ccccc1)C(C)(C)C (stereo not drawn) the results were KDM5B inh inactive.
Screening Cc1ccc(NC(=S)NCC(C)(C)N2CCCCC2)cc1Cl returned KDM5B inh inactive.

Screening results: PubChem, National Center for Advancing Translational Sciences (NCATS)
